From PubChem BioAssay (Tox21) come the findings set out here.

A short description of experiment [1]: Nuclear factor erythroid 2-related factor 2/antioxidant responsive element (Nrf2/ARE) small molecule agonists: qHTS cell viability counter screen in human keratinocytes (AID 1919968; active = well fitted curve in the direction sought with a large enough effect in the repeat runs; an effect the other way counts as inactive or inconclusive; note: nearly all actives have a fitted effect of over 55% in size). In outline: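 Viability counter-screen: KeratinoSens reporter cells, DMSO-delivered compounds, 23 h at 37 C, CellTiter-Fluor fluorescence.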
In general terms: qHTS replaces the single test concentration by a dilution series.

A short description of experiment [2]: Nuclear factor erythroid 2-related factor 2/antioxidant responsive element (Nrf2/ARE) small molecule agonists: luciferase reporter gene qHTS assay in human keratinocytes (AID 1919969). Note: nearly all actives have a fitted effect of over 35% in size. A general note: A reporter such as luciferase makes a cellular process visible.
Experiment [3] concerns the target Gonadotropin-releasing hormone receptor (Homo sapiens) (UniProt P30968). As to the kind of experiment: Human gonadotropin-releasing hormone receptor (GnRHR) small molecule agonists, calcium flux assay in GnRHR-HEK293 cells (AID 1920063). Note: nearly all actives have a fitted effect of over 35% in size. The method, boiled down: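 Tox21-format agonist screen using human GnRHR-expressing HEK293 cells and a fluorescent calcium dye; kinetic 3-min fluorescence reading after compound addition, 15-point concentration series run in triplicate.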
(Calcium flux is commonly read through the fluorescence of an indicator in the cells.)

In experiment [4] the target is KiSS-1 receptor (Homo sapiens) (UniProt Q969F8). Nature of the experiment: Human kisspeptin (KISS1R) small molecule agonists, calcium flux assay in KISS1R-HEK293 cells (AID 1920064; active = well fitted curve in the direction sought with a large enough effect in the repeat runs; an effect the other way counts as inactive or inconclusive). In outline: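 Intracellular calcium mobilization in KISS1R-HEK293 cells was recorded by fluorescence (Ex/Em 480/540) for 3 min following compound addition to cells pre-loaded 1 h with calcium dye.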

Experiment [5] is described as follows: G protein-coupled receptor (GPCR) small molecule agonists, calcium flux assay: HEK293 wild type cell line counter screen (AID 1920065). In outline: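 In this agonist-mode screen, ATP is the positive control and DMSO the vehicle. Cells grow 18 h before a 1 h dye incubation at 37 C; signal is taken at Ex/Em 480/540 over 3 min.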
A short description of experiment [6]: p53 small molecule agonists, cell-based qHTS assay with human liver microsomes (AID 1963577). The method, boiled down: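 Fluorescence of the beta-lactamase reporter in p53RE-bla cells, detected with LiveBLAzer substrate (2 h, room temperature, dark), served as the read-out after 16 h compound exposure at 37 C with human liver microsomes and NADPH, each 0.5 mg/mL final.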

Experiment [7] in a line: p53 small molecule agonists, cell-based qHTS assay with rat liver microsomes (AID 1963578). The method, boiled down:
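Cells carrying a p53 response element–beta-lactamase reporter were plated and rested 5 h, then dosed with compound in DMSO plus rat liver microsomes and NADPH, each at 0.5 mg/mL final. After 16 h at 37 C, LiveBLAzer substrate was added for 2 h.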

Experiment [8] is described as follows: p53 small molecule agonists, cell-based qHTS assay with human liver microsomes: qHTS cell viability counter screen (AID 1963579). Note: nearly all actives have a fitted effect of over 45% in size. Note: potency is the fitted concentration of half-maximal effect. The method, boiled down: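 Cytotoxicity counter screen: p53RE-bla, 4,000 cells/well; 5 h settle, 37 C/5% CO2; cpd + HLM 0.5 mg/mL + NADPH 0.5 mg/mL (final); 16 h, 37 C; CellTiter-Glo, 30 min RT, luminescence.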
Experiment [9] can be described thus: p53 small molecule agonists, cell-based qHTS assay with rat liver microsomes: qHTS cell viability counter screen (AID 1963580). Note: nearly all actives have a fitted effect of over 45% in size. The method, boiled down: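 In HCT-116 cells carrying a p53 response element-bla reporter, compounds were metabolically activated in situ by rat liver microsomes with NADPH over 16 h. Cell ATP content then served as the cytotoxicity measure.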

A short description of experiment [10]: p53 small molecule agonists, cell-based qHTS assay: qHTS cell viability counter screen (AID 1963581). Note: nearly all actives have a fitted effect of over 45% in size. The method, boiled down: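 Compounds are pinned onto HCT-116 p53RE-bla cells and left 16 h at 37 C. Following the reporter FRET read, ATP is quantified by CellTiter-Glo luminescence after 30 min at room temperature.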
Experiment [11] is described as follows: p53 small molecule agonists, cell-based qHTS assay (AID 1963582; active = well fitted activation curve with a large enough effect in the signal ratio in the repeat runs, not every such curve was filed as active; the % refers to the signal ratio). In outline: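 Agonist activity was scored from beta-lactamase FRET fluorescence in p53RE-bla cells treated 16 h at 37 C with compounds in DMSO, substrate incubation being 2 h at room temperature.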
Experiment [12] deals with 5-hydroxytryptamine receptor 2A (Homo sapiens) (UniProt P28223). As to the kind of experiment: 5-hydroxytryptamine receptor 2A (HTR2A) small molecule antagonists, cell-based qHTS assay (AID 1963586). Note: nearly all actives have a fitted effect of over 45% in size. In outline:
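Antagonist-mode intracellular calcium assay: DOI (4 nM) added after 5 min compound pre-incubation at room temperature to dye-loaded HTR2A-CHO cells. Fluorescence followed for 3 min, sampled every second.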

The target is the same in experiment [13]. Nature of the experiment: 5-hydroxytryptamine receptor 2A (HTR2A) small molecule agonists, cell-based qHTS assay (AID 1963587). Note: nearly all actives have a fitted effect of over 30% in size. The method, boiled down: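 HTR2A-CHO cells, plated 18 h at 37 C/5% CO2, dye-loaded 1 h at 37 C; compounds in DMSO added by pin tool (agonist mode). Intracellular calcium flux read as kinetic fluorescence on FDSS over 2 min at 1 s intervals.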

The target in experiment [14] is Muscarinic acetylcholine receptor M1 (Homo sapiens) (UniProt P11229). As to the kind of experiment: Cholinergic receptor muscarinic 1 (CHRM1) small molecule antagonists, cell-based qHTS assay (AID 1963588). Note: nearly all actives have a fitted effect of over 40% in size. In outline:
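CHRM1-CHO calcium-flux assay, antagonist mode. Cells were seeded 18 h, dye-loaded 1 h at 37 C and given compound for 5 min at RT, then acetylcholine was added at 50nM. FDSS fluorescence was read 3 min; 15 concentrations, three runs.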

Experiment [15] has the same target. As to the kind of experiment: Cholinergic receptor muscarinic 1 (CHRM1) small molecule agonists, cell-based qHTS assay (AID 1963589). Note: nearly all actives have a fitted effect of over 35% in size. In outline: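 Stable CHRM1-CHO cells (human receptor) were incubated 18 h, dye-loaded for 1 h at 37 C and exposed to test compounds for agonist activity, with calcium-dependent fluorescence followed kinetically.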
Experiment [16] can be described thus: cAMP Responsive Elements (CRE) small molecule agonists, cell-based qHTS assay (AID 1963590). In outline:
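FRET-based beta-lactamase readout (LiveBLAzer B/G, 2 h RT) quantified CRE activation in HEK 293T CRE-bla cells after 3 h treatment with DMSO-dissolved compounds.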

The nature of experiment [17]: cAMP Responsive Elements (CRE) small molecule antagonists, cell-based qHTS assay (AID 1963591; active = well fitted inhibition curve with a large enough effect in the signal ratio in the repeat runs, not every such curve was filed as active; the % refers to the signal ratio). The method, boiled down: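 qHTS in CRE-bla HEK 293T cells: compound in DMSO, then 0.25 uM NKH477 (final), 3 h at 37 °C/5% CO2; beta-lactamase FRET read-out after 2 h substrate incubation.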
The target in experiment [18] is D(2) dopamine receptor (Homo sapiens) (UniProt P14416). Nature of the experiment: Dopamine D2 receptor (DRD2) small molecule agonists, cell-based qHTS assay (AID 1963594). Note: nearly all actives have a fitted effect of over 35% in size. The method, boiled down:
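HEK293 cells stably expressing DRD2 were cultured 24 h at 37 C, then given Ro20-1724 (0.1 mM final) and compounds for 10 min at room temperature. NKH477 (200nM) was then added for 30 min. cAMP was read by HTRF.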

The target is the same in experiment [19]. Nature of the experiment: Dopamine D2 receptor (DRD2) small molecule antagonists, cell-based qHTS assay (AID 1963595; active = well fitted inhibition curve with a large enough effect in the signal ratio in the repeat runs, with a control signal flat; the % refers to the signal ratio). In outline:
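Cells were plated and grown for 24 h at 37 °C. Ro20-1724 (0.1 mM final) went in first, then compound for 10 min. NKH477 (200 nM) with quinpirole (12 nM) followed for 30 min at RT, then HTRF detection reagents for 1 h.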

For experiment [20], the target named is Beta-2 adrenergic receptor (Homo sapiens) (UniProt P07550). As to the kind of experiment: Adrenergic beta2 receptor (ADRB2) small molecule antagonists, cell-based qHTS assay (AID 1963592). Note: series mostly up to about 92 µM; nearly all actives have a fitted effect of over 50% in size. In outline:
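Cells (CHO, stable ADRB2 overexpression) incubated 18-20hr at 37C; compounds added from DMSO; agonist mix (1nM isoproterenol, 100uM IBMX, 25uM Ro-20-1724) added; 0.5hr RT; d2-cAMP and anti-cAMP-cryptate added; 1hr RT; 665/615 nm read.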

SMILES strings stand for the structures. A number with no mark means an inactive call. Results filed as inconclusive are left out. Activity calls are given as the source filed them. Unless noted, calls come from the whole dose curve.

Sequence of D(2) dopamine receptor (Homo sapiens) (P14416 whole entry, looked up): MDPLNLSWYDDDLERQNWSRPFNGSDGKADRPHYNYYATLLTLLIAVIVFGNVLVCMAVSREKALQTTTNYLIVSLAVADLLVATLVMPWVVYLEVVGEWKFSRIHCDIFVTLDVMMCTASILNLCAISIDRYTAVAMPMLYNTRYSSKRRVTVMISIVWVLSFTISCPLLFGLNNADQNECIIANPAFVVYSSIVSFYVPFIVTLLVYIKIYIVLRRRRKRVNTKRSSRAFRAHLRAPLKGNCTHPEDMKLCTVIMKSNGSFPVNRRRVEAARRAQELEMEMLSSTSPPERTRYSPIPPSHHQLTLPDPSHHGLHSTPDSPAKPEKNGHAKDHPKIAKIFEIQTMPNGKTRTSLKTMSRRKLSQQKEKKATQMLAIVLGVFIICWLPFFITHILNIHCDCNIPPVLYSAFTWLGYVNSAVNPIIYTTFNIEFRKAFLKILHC
Sequence of 5-hydroxytryptamine receptor 2A (Homo sapiens) (P28223 whole entry, looked up): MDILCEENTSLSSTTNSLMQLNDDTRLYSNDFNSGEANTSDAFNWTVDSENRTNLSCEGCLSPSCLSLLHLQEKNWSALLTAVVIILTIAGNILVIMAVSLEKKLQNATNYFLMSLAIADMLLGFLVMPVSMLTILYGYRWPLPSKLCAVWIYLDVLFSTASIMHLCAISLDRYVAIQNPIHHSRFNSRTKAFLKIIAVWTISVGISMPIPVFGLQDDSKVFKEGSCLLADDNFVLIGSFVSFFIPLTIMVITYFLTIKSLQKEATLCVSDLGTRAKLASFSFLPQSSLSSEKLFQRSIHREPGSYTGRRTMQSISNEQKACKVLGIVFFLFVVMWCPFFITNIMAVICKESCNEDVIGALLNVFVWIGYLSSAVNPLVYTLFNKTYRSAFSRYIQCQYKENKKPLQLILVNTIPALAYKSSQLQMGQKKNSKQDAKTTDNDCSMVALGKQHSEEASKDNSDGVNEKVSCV
Sequence of KiSS-1 receptor (Homo sapiens) (Q969F8 whole entry, looked up): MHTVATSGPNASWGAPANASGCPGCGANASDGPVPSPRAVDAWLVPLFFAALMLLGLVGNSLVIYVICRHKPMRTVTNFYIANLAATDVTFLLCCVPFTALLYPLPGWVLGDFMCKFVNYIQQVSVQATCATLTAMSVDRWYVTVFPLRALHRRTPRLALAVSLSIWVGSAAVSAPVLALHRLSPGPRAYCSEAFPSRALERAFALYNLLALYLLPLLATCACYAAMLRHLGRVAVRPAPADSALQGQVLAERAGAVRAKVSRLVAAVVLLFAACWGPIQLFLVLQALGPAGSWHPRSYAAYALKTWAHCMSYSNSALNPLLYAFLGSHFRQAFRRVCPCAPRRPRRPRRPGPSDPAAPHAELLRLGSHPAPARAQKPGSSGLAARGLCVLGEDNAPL
Sequence of Gonadotropin-releasing hormone receptor (Homo sapiens) (P30968 whole entry, looked up): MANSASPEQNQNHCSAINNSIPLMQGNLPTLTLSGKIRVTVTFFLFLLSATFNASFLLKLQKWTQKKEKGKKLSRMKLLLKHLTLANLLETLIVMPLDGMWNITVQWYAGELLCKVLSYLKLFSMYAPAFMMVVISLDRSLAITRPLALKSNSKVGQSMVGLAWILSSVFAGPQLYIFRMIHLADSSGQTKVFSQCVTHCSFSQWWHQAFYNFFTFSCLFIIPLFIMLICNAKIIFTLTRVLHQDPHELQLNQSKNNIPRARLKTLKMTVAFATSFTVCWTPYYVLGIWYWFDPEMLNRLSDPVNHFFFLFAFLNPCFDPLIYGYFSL
Sequence of Beta-2 adrenergic receptor (Homo sapiens) (P07550 whole entry, looked up): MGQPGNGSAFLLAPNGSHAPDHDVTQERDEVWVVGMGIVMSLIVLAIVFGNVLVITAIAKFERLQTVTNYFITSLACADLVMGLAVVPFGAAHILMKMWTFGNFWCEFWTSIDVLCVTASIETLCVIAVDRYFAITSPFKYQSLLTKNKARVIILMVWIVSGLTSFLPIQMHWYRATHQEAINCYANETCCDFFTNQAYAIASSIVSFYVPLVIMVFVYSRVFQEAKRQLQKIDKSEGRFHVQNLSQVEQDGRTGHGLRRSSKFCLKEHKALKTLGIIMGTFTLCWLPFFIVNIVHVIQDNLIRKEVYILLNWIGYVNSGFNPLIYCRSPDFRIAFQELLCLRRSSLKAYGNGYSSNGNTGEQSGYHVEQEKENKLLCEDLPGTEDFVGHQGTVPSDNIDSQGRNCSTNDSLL
Sequence of Muscarinic acetylcholine receptor M1 (Homo sapiens) (P11229 whole entry, looked up): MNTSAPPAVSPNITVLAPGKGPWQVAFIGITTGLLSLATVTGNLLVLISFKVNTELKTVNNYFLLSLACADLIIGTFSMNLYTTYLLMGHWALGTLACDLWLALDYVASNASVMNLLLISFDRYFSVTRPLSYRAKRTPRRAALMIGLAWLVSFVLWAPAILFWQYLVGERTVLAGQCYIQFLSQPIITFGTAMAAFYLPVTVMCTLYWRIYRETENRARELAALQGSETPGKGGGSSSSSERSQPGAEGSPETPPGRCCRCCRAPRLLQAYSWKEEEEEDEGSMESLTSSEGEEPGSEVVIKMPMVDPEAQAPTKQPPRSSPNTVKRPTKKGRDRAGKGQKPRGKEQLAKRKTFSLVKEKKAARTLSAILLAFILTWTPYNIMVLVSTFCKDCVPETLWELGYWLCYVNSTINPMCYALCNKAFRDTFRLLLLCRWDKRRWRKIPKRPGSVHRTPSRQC

With `CC1(C)S[C@@H]2[C@H](NC(=O)C(C(=O)O)c3ccccc3)C(=O)N2[C@H]1C(=O)O` (stereo partly drawn), the Potency result in experiment [1], in experiment [2], in experiment [3], in [6], in [7] and in experiment [9] was “inactive” throughout. For the same compound, the Potency result in [10], in experiment [11], in experiment [12], in experiment [13], in experiment [14] and in [15] was “inactive” throughout. For the same compound, the Potency entry in experiment [16], in [17] and in experiment [18] was “inactive” each time. Further, the outcome in experiment [4] and in experiment [5] was inactive. Also, in [8], the Potency is 177 nM (active).
For `COC(=O)c1c(C)cc(O)c(C)c1O`, the Potency entry in [1], in experiment [2], in experiment [3], in [6], in experiment [7] and in experiment [8] was “inactive” in each case. In addition, the Potency entry in [9], in experiment [10], in [11], in [12], in experiment [13] and in [14] was “inactive” throughout. The Potency result in experiment [15], in experiment [16], in experiment [17], in experiment [18] and in experiment [19] was “inactive” throughout. Further, the result in experiment [4] and in experiment [5] was inactive.
With `CC(=O)c1cccnc1`, the Potency entry in [1], in experiment [2], in experiment [3], in [6], in experiment [7] and in [8] was “inactive” each time. For the same compound, the Potency result in experiment [9], in experiment [10], in experiment [11], in experiment [12], in experiment [13] and in experiment [14] was “inactive” in each case. Further, the Potency result in [15], in experiment [16], in experiment [20], in [18] and in experiment [19] was “inactive” in each case. Moreover, the outcome in experiment [4] and in experiment [5] was inactive.
Consider `CCCCS(=O)(=O)N[C@@H](Cc1ccc(OCCCCC2CCNCC2)cc1)C(=O)O`, for which the Potency entry in experiment [1], in experiment [2], in [3], in experiment [6], in experiment [7] and in experiment [8] was “inactive” in each case. Besides, the Potency entry in experiment [9], in experiment [10], in [11], in experiment [12], in experiment [13] and in [14] was “inactive” throughout. Further, the Potency result in [15], in experiment [16], in experiment [17], in experiment [20] and in [19] was “inactive” throughout. For the same compound, the outcome in experiment [4] and in experiment [5] was inactive.
As for `CC(=O)NC(=O)c1ccccc1O`, the Potency result in [1], in [2], in experiment [3], in experiment [6], in experiment [7] and in experiment [8] was “inactive” throughout. Further, the Potency entry in experiment [9], in [10], in experiment [11], in [12], in experiment [13] and in [14] was “inactive” throughout. The Potency entry in [15], in experiment [17], in experiment [20] and in experiment [19] was “inactive” in each case. The outcome in experiment [4] and in experiment [5] was inactive.
